Hsp90 inh = displaces geldanamycin probe from tumor Hsp90; P07900; NCI-N417 lysate Hsp90, Cy3B-geldanamycin FP displacement; inhibition, % at 30 µM; hit rate 0.35% among 64,000;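 active = inhibition above 50%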
JNK3 inh = JNK3 (human) kinase inhibition; P53779; purified JNK3 kinase activity, HTS; inhibition, % at 8 µM; hit rate 0.61% among 60,000; in the data active = inhibition above about 17%
PKA kinase inh = blocks human protein kinase A activity; P17612; PKA Kemptide phosphorylation, Kinase-Glo ATP luminescence; inhibition, % at 6 µM; hit rate 0.1% among 65,000; AID 524;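 active = inhibition above the screen-wide mean inhibition plus 3 SD, cut at about 21% in these data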
ROCK2 blocker = blocks human Rho kinase 2 activity. O75116. purified ROCK2, Kinase-Glo ATP depletion luminescence. inhibition, % at 6 µM. hit rate 0.35% among 60,000. AID 604;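 active = inhibition above the screen-wide mean inhibition plus 3 SD, cut at about 18% in these data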
Jurkat tox 60K = reduces viability or proliferation of Jurkat cells | Jurkat E6.1 viability, ATP luminescence, 48 h | inhibition, % at 4 µM | hit rate 1.2% among 56,000;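 active = inhibition above the mean inhibition of all tested compounds plus 3 SD, cut at about 28% in these data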
Each line names hits and unclear results; the compound was inactive in the other large screens. Shown are actives, neighbours in structure and some others; about 1.9% of the full set was active somewhere.

Cn1c(Cl)nc2ccccc21	none
CCOC(=O)c1c(C)c(C(=O)Nc2ccc3c(c2)OCO3)c(C)n1C	none
Cc1c(CC(C)(C)C(=O)O)n(Cc2ccc(Cl)cc2)c2ccc(F)cc12	none (no result: JNK3 inh, PKA kinase inh, ROCK2 blocker, Jurkat tox 60K)
Cc1ccccc1Nc1cc2ccccc2c(=O)[nH]1	Hsp90 inh 78.6
CCc1ccc2c(COC(=O)c3n[nH]c4ccccc34)cc(=O)oc2c1	JNK3 inh 21
Clc1ccc(OCCN2CCN(c3ncnc4sccc34)CC2)cc1	PKA kinase inh 36, Jurkat tox 60K 44
CCn1c(SCC(=O)Nc2ccc(Cl)cc2)nnc1C1CC1	JNK3 inh 22
CCCCCCCCCCCCCCCCCCOC[C@H](COP(=O)([O-])OCC[N+](C)(C)C)OC	none (no result: JNK3 inh, PKA kinase inh, ROCK2 blocker, Jurkat tox 60K)
Cc1ccc(C(=O)Nc2ccc(Cl)cn2)cc1	Jurkat tox 60K 76
Cc1onc(-c2ccccc2Cl)c1C(=O)Nc1ccc2c(c1)OCO2	none
COc1ccc(S(=O)(=O)Cc2ccc(C(=O)N3CCN(C(=O)c4ccco4)CC3)o2)cc1	none
Nc1ncnc2c1nc(Br)n2C1OC2COP(=O)(O)O[C@@H]2C1O (stereo not given in full)	none (no result: JNK3 inh, PKA kinase inh, ROCK2 blocker, Jurkat tox 60K)
CCOc1ccc(CCNC(=O)C2CCC(=O)N2C2CCCCC2)cc1OCC (stereo not given)	none
O=C(O)CCNc1cc2ccccc2cc1C(=O)O	none
COc1cc(NCCCC(C)N)c2ncccc2c1 (stereo not given)	Hsp90 inh 97
O=C(/C=C/c1ccc(O)c(O)c1)OCCc1ccccc1	Hsp90 inh 89.7 (no result: JNK3 inh, PKA kinase inh, ROCK2 blocker, Jurkat tox 60K)
O=C(O)Cc1ccc(O)c(O)c1	none (no result: JNK3 inh, PKA kinase inh, ROCK2 blocker, Jurkat tox 60K)
COc1cc(NS(=O)(=O)c2cccc([N+](=O)[O-])c2)c2ncccc2c1	none (no result: JNK3 inh, PKA kinase inh, ROCK2 blocker, Jurkat tox 60K)
O=C(COc1ccccc1)n1nc(-c2ccc(Cl)cc2)nc1NCc1ccco1	none
CC(C)OC(=O)C1C2C=CC3(CN(Cc4cccs4)C(=O)C13)O2 (stereo not given)	none
C=CCNc1nc2c(c(=O)n(C)c(=O)n2C)n1CCCCCC	Jurkat tox 60K 82
CCOC(=O)N1CCN(c2c(NCc3cccs3)c(=O)c2=O)CC1	Jurkat tox 60K 37
CCCCNc1cc(C)nc(NCc2ccccc2)n1	Jurkat tox 60K 34
CCCCC(=O)Nc1ccc(Cl)cn1	none
CCOC(=O)C(C)Oc1cccc2c(=O)n(CC(=O)NCc3ccco3)ccc12 (stereo not given)	Jurkat tox 60K 96
O=c1[nH]cnc2cc(-c3ccccc3)sc12	none (no result: Jurkat tox 60K)
Cn1c(=O)[nH]c(=O)c2c1nc(CN1CCN(Cc3ccccc3)CC1)n2CC(N)=O	none
CCn1ncc(C2=NOC(C(=O)Nc3c(C)nn(Cc4ccc(F)cc4)c3C)C2)c1C (stereo not given)	none
COc1ccc(C(=O)NCc2nc3ccccc3[nH]2)cc1OC	JNK3 inh 31.4
CCCSc1nnc(Sc2nnnn2-c2ccccc2)s1	Jurkat tox 60K 98
CCCCCCCCCCCCCCCCCC(=O)OC(CC(=O)O)C[N+](C)(C)C (stereo not given)	none (no result: JNK3 inh, PKA kinase inh, ROCK2 blocker, Jurkat tox 60K)
COc1ccc(C(=O)NCc2cn3c(C)csc3n2)cc1OC	JNK3 inh 17.1
COc1ccc(Cn2c(=O)oc3ccc(C)cc32)cc1OC	Jurkat tox 60K 39.6
COc1cc(NCCCCCN2C(=O)c3ccccc3C2=O)c2ncccc2c1	none (no result: JNK3 inh, PKA kinase inh, ROCK2 blocker, Jurkat tox 60K)
COc1cc(C(=O)NCc2cn3ccsc3n2)cc(OC)c1OC	JNK3 inh 23.7
O=C(Nc1ccncc1)C1CCCN(S(=O)(=O)c2cccc3cccnc23)C1 (stereo not given)	ROCK2 blocker 75.3, Jurkat tox 60K 88.6
COc1ccc(NC(=O)c2cc(-c3ccccc3OC)on2)cc1	Jurkat tox 60K 92
Cc1nn(-c2ccccc2)c2c1C(O)n1c(nc3ccccc31)S2 (stereo not given)	JNK3 inh 19
O=C(NC1CCCC1)c1cccnc1N1CCCCCC1	JNK3 inh 34
CN1CCc2c(cc(O)c(O)c2Cl)C(c2cccc(Cl)c2)C1 (stereo not given)	Hsp90 inh 81 (no result: JNK3 inh, PKA kinase inh, ROCK2 blocker, Jurkat tox 60K)
O=C(O)c1ccccc1C1=Nc2ccc(O)cc2Oc2cc(O)ccc21	Hsp90 inh 60.8
COc1cc(NS(=O)(=O)c2ccc(C)cc2C)cc(OC)c1OC	Jurkat tox 60K 39.2
Cn1c(C(=O)NCc2cccs2)cc2oc3ccccc3c21	Jurkat tox 60K 29
O=C(O)C1CC=CCC1C(=O)Nc1ccc(S(=O)(=O)N2CCCc3ccccc32)cc1 (stereo not given)	Jurkat tox 60K 35
Cc1nc(-c2c(-c3ccc(O)cc3O)noc2C(F)(F)F)cs1	Hsp90 inh 74.2 (no result: Jurkat tox 60K)
Cc1ccc(C2C(C(=O)c3sc(-c4ccccc4)nc3C)=C(O)C(=O)N2CCN(C)C)o1 (stereo not given)	none
CCN(CC)c1nc(C#N)cc(-c2ccc(OC)cc2)n1	Jurkat tox 60K 41
Cc1cc(N)c2ccccc2[n+]1CCCCCCCCCCCCCC[n+]1c(C)cc(N)c2ccccc21	none (no result: JNK3 inh, PKA kinase inh, ROCK2 blocker, Jurkat tox 60K)
CC(C)C(c1nnnn1C1CCCC1)N1CCN(C(=O)c2ccco2)CC1 (stereo not given)	none
Cc1cc(C)nc(SCC(=O)Nc2ccc(N3CCOCC3)c(Cl)c2)n1	Jurkat tox 60K 58.1
